Screens from PubChem.
Pol kappa inh-1: qHTS for Inhibitors of Polymerase Kappa. DNA polymerase kappa (Homo sapiens), Q9UBT6. purified Pol kappa, fluorescent DNA synthesis assay, 10 min. Potency, µM (doses to about 107 µM), without a hit: at the top dose activity, negative = inhibition, hits mostly inhibitors. 400,000 tested, 0.53% active. AID 588579, 2011; also: potency is read from the fitted curve at half-maximal effect; % is scaled to controls: 0 for no effect and ±100 for the full control effect
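10 nM Pol kappa preincubated 15 min at room temperature with compounds, then reaction started with substrate at 50 nM final. Fluorescence read kinetically at 0 and 10 min; buffer-only wells served as negative control.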
ALOX12 inh: Primary qHTS assay for inhibitors of human arachidonate 12S-lipoxygenase (ALOX12): Round 2. Polyunsaturated fatty acid lipoxygenase ALOX12 (Homo sapiens), P18054. purified 12hLO, xylenol orange hydroperoxide absorbance. Potency, µM (highest dose often 108 µM), for inactives: at the highest dose activity change, negative = inhibition, actives largely listed as inhibitors. 580,000 tested, 1.1% active. AID 1671190, 2021; also: potency is read from the fitted curve at half-maximal effect; % is scaled to controls: 0 for no effect and ±100 for the full control effect
Target sequence (P18054 whole entry, looked up): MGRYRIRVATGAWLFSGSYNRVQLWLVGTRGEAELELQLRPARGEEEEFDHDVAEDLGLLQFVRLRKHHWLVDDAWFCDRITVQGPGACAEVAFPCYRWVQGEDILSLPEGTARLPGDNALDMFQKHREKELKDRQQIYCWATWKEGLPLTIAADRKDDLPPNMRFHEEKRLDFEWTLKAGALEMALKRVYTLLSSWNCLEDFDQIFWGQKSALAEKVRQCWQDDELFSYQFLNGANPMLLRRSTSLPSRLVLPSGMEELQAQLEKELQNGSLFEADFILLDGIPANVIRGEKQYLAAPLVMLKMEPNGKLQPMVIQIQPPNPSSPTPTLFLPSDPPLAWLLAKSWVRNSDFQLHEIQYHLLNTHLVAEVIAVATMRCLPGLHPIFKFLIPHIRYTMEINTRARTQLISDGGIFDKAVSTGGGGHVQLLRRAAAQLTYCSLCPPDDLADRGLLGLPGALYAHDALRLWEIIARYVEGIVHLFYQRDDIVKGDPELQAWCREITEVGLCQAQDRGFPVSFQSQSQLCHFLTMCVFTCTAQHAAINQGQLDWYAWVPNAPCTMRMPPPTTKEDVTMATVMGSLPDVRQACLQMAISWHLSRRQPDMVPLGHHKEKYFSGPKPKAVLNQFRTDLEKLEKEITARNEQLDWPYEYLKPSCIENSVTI
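Purified human 12hLO at 150 nM in 25 mM Hepes, 0.01% Triton X-100, pH 7.0, preincubated 15 min at room temperature with compound. Reaction started with 40 uM arachidonic acid, 30 min at room temperature. Hydroperoxide measured by Fe-xylenol orange, 573/405 nm absorbance ratio.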
PI5P4K alpha inh: qHTS for Inhibitors of phosphatidylinositol 5-phosphate 4-kinase (PI5P4K) | Phosphatidylinositol 5-phosphate 4-kinase type-2 alpha (Homo sapiens), P48426 | 330,000 tested, 1.2% active | max response, % | PI5P4Kalpha enzyme, ADP-Glo luminescence, 60 min; stronger effect = lower value | AID 652105, 2013; active = max response of -50% or lower; inconclusive = between -30% and -50%; inactive = -30% or higher; also: value at the top dose of about 77 µM; % is scaled to controls: 0 for no effect and ±100 for the full control effect
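Enzyme plus substrate dispensed, test compounds pinned in, then ATP (5 microM final) added. After 60 min at RT, ADP-Glo reagent 1 for 45 min and reagent 2 for 30 min preceded luminescence imaging.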
POLB inh: qHTS Assay for Inhibitors of DNA Polymerase Beta | P06746 | Pol beta primer extension/strand displacement, fluorescence kinetic | Potency, µM (doses to about 114 µM), inactives show at the top dose activity change, negative = inhibition, actives largely listed as inhibitors | 340,000 tested, 1.3% active | AID 485314, 2010; also: potency is read from the fitted curve at half-maximal effect; % is scaled to controls: 0 for no effect and ±100 for the full control effect
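Kinetic readout of DNA synthesis with strand displacement by Pol beta. Compound and 10 nM enzyme sit 15 min at room temperature; 50 nM substrate starts the reaction, read immediately and at 10 min.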
POLI inh: qHTS for Inhibitors of Polymerase Iota; Pol iota fluorescent replication assay, 10 min; Potency, µM (highest dose often 115 µM), for inactives: top-dose activity, negative = inhibition, most hits filed as inhibitors; 390,000 tested, 1% active; DNA polymerase iota (Homo sapiens), Q9UNA4; also: potency is read from the fitted curve at half-maximal effect
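Fluorescent replication assay read twice, at 0 min and 10 min after adding 50 nM (final) substrate. Enzyme (10 nM) and compounds were first incubated 15 min at room temperature; enzyme-free buffer wells were negative controls.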
Pol eta inh-1: qHTS for Inhibitors of Polymerase Eta; DNA polymerase eta (Homo sapiens), Q9Y253; recombinant Pol eta, fluorescent DNA replication assay; Potency, µM (series often up to 114 µM), inactives show at the highest dose activity change, negative = inhibition, actives largely listed as inhibitors; 390,000 tested, 1.2% active; also: potency is read from the fitted curve at half-maximal effect; % is scaled to controls: 0 for no effect and ±100 for the full control effect
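Pol eta at 10 nM preincubated with compounds 15 min at room temperature; reaction started with fluorescent substrate (50 nM final) and read kinetically at 0 and 10 min.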
Pol kappa inh-2: qHTS for Inhibitors of Polymerase Kappa: Confirmatory Assay for Cherry-picked Compounds | 920 tested, 76% active | Potency, µM, most hits filed as inhibitors | shares compounds with Pol eta inh-1 | purified Pol-kappa, fluorescent strand-displacement substrate; also: potency is read from the fitted curve at half-maximal effect
Pol eta inh-2: qHTS for Inhibitors of Polymerase Eta: Confirmatory Assay for Cherry-picked Compounds; Pol eta primer extension, TAMRA/BHQ fluorescence, 10 min; Potency, µM, hits mostly inhibitors; AID 720502, 2013; 2,600 tested, 64% active; shares compounds with Pol eta inh-1; also: potency is read from the fitted curve at half-maximal effect
Starred values were filed as active, the others as inactive; u = inconclusive; x = no result given; [ ] = remark or other dose. The list is not random: actives were taken first. Their share in the collection is about 2.9%. Unless noted, calls follow the shape of the dose curve; as a rule, active = well fitted inhibition curve with a large enough effect; inconclusive = small, poorly fitted or top-dose-only effect, or another doubt; inactive = no such curve, though single readings can be large or run the other way.

SMILES | Pol kappa inh-1 | ALOX12 inh | PI5P4K alpha inh | POLB inh | POLI inh | Pol eta inh-1 | Pol eta inh-2 | others
O=C(CN1CCN(Cc2ccsc2)CC1)Nc1ccccc1C(=O)NC1CCCC1 | x | 8% | x | x | x | x | x
CC(SCc1ccccc1)C(=O)c1c[nH]c2ccccc12 (centres undefined) | x | -47% | x | x | x | x | x
O=C(O)c1cccc(N/N=C/C2=C(Cl)c3cc(Cl)ccc3SC2)c1 | -19% | u | 8 | u | u | 50µM* | u | Pol kappa inh-2=u
Cc1nc2cc(NC(=O)C3CC(=O)N(c4cccc5ccccc45)C3)ccc2o1 (centres undefined) | x | 0% | x | x | x | x | x
COc1ccc(C=C2SC(=O)NC2=O)cc1OC | -2% | -21% | -27 | x | -4% | u | x
CCc1ccc(C(=O)NNC(=O)C2CC(=O)N(c3ccc4c(c3)OCCO4)C2)cc1 (centres undefined) | 0% | 7% | 2 | x | 9% | 4% | x
Cc1ccc(S(=O)(=O)N/N=C\c2ccc(C)o2)cc1 | u | u | x | 40µM* | u | 45µM* | 67*
CC1C/C(=C/c2ccncc2)C(=O)/C(=C/c2ccncc2)C1 (centres undefined) | 3% | -11% | -4 | 3% | u | 32µM* | 76*
COc1ccc(C2Cn3nnc(C(=O)N4CCN(C(=O)CCc5ccccc5)CC4)c3CO2)cc1 (centres undefined) | x | 18% | x | x | x | x | x
O=C(O)c1ccc(CSc2nc3ccc(N4C(=O)C5C6C=CC(C6)C5C4=O)cc3s2)cc1 (centres undefined) | -12% | -3% | -5 | 2% | u | 28µM* | u
O=C1NC(=O)/C(=C/c2ccc(-c3cc(C(=O)O)ccc3Cl)o2)S1 | 56µM* | u | -82* | 32µM* | 40µM* | 20µM* | u
O=C(O)c1ccc(N/C(=N\S(=O)(=O)c2ccc(Cl)cc2)c2ccccc2)cc1 | -6% | 71% | 1 | -2% | u | 7% | x
O=C(Nc1cc(S(=O)(=O)N2CCOCC2)ccc1NCC1CCCO1)NC1CCCCC1 (centres undefined) | x | 14% | x | x | x | x | x
O=C(O)Cc1ccc(NC(=O)c2ccc(NC(=O)c3ccco3)cc2)cc1 | u | -10% | x | u | 45µM* | 25µM* | 43*
CCCC(=O)Nc1cc2c(cc1Sc1ccccc1Cl)n(C)c(=O)n2C | x | -4% | x | x | x | x | x
O=C(NC1C(=O)NNC1c1ccccc1)c1ccccc1 (centres undefined) | 0% | u | 0 | 30% | -3% | -12% | x
CCOc1cc(/C=C2\SC(=S)N(C(C(=O)O)c3ccccc3)C2=O)ccc1O (centres undefined) | u | u | -11 | u | 28µM* | u | x | Pol kappa inh-2=42*
Cc1ccccc1CNC(=O)c1ccco1 | x | 11% | x | x | x | x | x
Cc1[nH]c2ccccc2c1CC(=O)O | -2% | -22% | x | -11% | 14% | -14% | x
CC(=O)/C(N=Nc1ccc(C(=O)O)cc1[N+](=O)[O-])=C(\C)O | u | -17% | -73* | u | 50µM* | 11µM* | u
O=C(O)c1cccc(N/N=C/c2ccc(F)c(F)c2)c1 | -3% | u | -12 | -24% | 110% | -3% | x
COc1ccc(NC(=O)c2ccc3c(SCC(=O)O)c4c(nc3c2)CCCC4)cc1OC | -6% | -1% | x | 3% | 2% | -10% | x
COC(=O)COc1ccc(C2Nc3c(Cl)ccc(C(=O)O)c3C3C=CCC32)cc1 (centres undefined) | u | u | -57* | u | u | 28µM* | 48*
O=c1cc(-c2ccc(O)cc2)oc2ccc3ccccc3c12 | -24% | -21% | -13 | x | 40µM* | u | x | Pol kappa inh-2=u
COc1cc(OC)c(OC)cc1/C=C(/C#N)C(=O)c1c(Cl)cccc1Cl | x | 5% | x | x | x | x | x
SMILES | Pol kappa inh-1 | ALOX12 inh | PI5P4K alpha inh | POLB inh | POLI inh | Pol eta inh-1 | Pol eta inh-2 | others
C/C=C/COC(=O)c1[nH]c2c(c1C)C(=O)CC(c1ccco1)C2 (centres undefined) | 79µM* | u | -29 | 22µM* | u | 22µM* | u
Cc1ccc2nc3sc(C(=O)NCc4ccco4)cc3cc2c1 | x | x | x | x | x | x | 76*
C=CCn1c(CCCOc2ccc(Cl)cc2Cl)n[nH]c1=S | -8%[60.1 µM] | u | -3 | 5% | 32% | -15% | x
CC1CCN(S(=O)(=O)c2ccc3c(c2)CCN3C(=O)Nc2ccc(F)cc2)CC1 | x | 4% | x | x | x | x | x
O=C(O)C/C(=C\c1cccc(NC(=O)c2ccccc2Cl)c1)c1nc2ccccc2s1 | u | -22% | u | u | 50µM* | 50µM* | u
CN(C)c1ccc(NC(=O)CSCc2nc3c(nnn3Cc3ccc(F)cc3)c(=O)[nH]2)cc1 | u | x | x | 28µM* | 28µM* | 50µM* | u
O=C(O)COn1c(-c2ccccc2)nc2ccc(Cl)cc21 | -9% | 0% | -4 | -2% | 15% | -13% | x
COC(=O)c1[nH]c(C)c(/C(O)=C2\C(=O)C(=O)N(CCCn3ccnc3)C2c2ccc(Cl)cc2)c1C (centres undefined) | x | -25% | x | x | x | x | x
